SMILES strings stand for the structures. Unmarked numbers belong to inactive results. Activity calls are given as the source filed them.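 The calls were made as follows: active = growth inhibition above 50% at the single 2 µM test dose, taken to imply half-maximal potency below 2 µM; inactive = the rest.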

The nature of this experiment: antimalarial activity against Dd2 strain (AID 2302).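 Also: 0% = DMSO untreated growth and 100% = chloroquine plus artemisinin killed control.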 The settings on record: P. falciparum Dd2 in RBCs, LDH growth readout, 72 h; at 2 µM; active compounds read high.
Consider `COc1cccc(CNC[C@@H](O)[C@H](Cc2ccccc2)NC(=O)c2cc(C(C)C)cc(N3CCCC3=O)c2)c1`, for which the growth inhibition is 61% (active). In the case of `COc1ccc2ncc(C#N)c(CCN3CCC(NCc4ccc5c(c4)OCCO5)CC3)c2c1` it was 31%; in that of `CCC(CC)(Cc1ccccc1)NC(=O)[C@H](CC(C)C)Nc1ccc(C#N)c2ccccc12`, 73% (active). On to `O=S(=O)(Nc1cccc(CCN2CCCCC2CCN2CCCC2)c1)c1ccc(-c2ccccc2)cc1` (centres undefined), for which the growth inhibition was 5%. In the case of `COc1cccc2sc(N3CCN(C(=O)c4ccc([N+](=O)[O-])o4)CC3)nc12` it was 67% (active); in that of `Cc1onc(-c2c(F)cccc2Cl)c1C(=O)Nc1ccccc1I`, 52% (active).

Turning to `Cc1ccccc1C1CCN(C2CCC(NC(=O)c3ccc(-c4cccs4)s3)CC2)CC1` (centres undefined), the growth inhibition is 54% (active). Take `COc1ccccc1CCNc1nc(C)cc(NCCC(=O)Nc2ccccc2)n1`: the growth inhibition was 24%. The figure for `O=C(Cn1c(CCc2cccc(F)c2F)cc(=O)c2ccccc21)N(CCN1CCCC1)Cc1ccc(-c2ccc(C(F)(F)F)cc2)cc1` is 57% (active). The figure for `O=C(CCN1C(=O)c2ccccc2C1=O)N1CCN(CC=Cc2ccccc2)CC1` is 3%. Consider `Cc1cccc(CN2CCCC3(CCN(Cc4ccccc4O)C3)C2)c1` (centres undefined), for which the growth inhibition is 76% (active). The figure for `Nc1nc2c(c(=O)[nH]1)CN(S(=O)(=O)c1ccc(C(=O)N[C@@H](CCC(=O)O)C(=O)O)cc1)CC2` is 96% (active). In the case of `O=C(Nc1cccc(-c2nc3ccccc3[nH]2)c1)c1ccc(-c2cccc([N+](=O)[O-])c2)o1` it was 28%. The figure for `O=C(/C=C/c1ccc(Cl)c(Cl)c1)NCCCCCCN1CCN(C(=O)Nc2cccc(Cl)c2)CC1` is 2%; for `CC(Cc1ccc(CNC(=O)NCc2ccc(CC(C)NCCc3cccc(Cl)c3)cc2)cc1)NCCc1cccc(Cl)c1` (centres undefined) it is 44%. Turning to `CCCCCCN1CCC(NCc2cccc(C#N)c2)CC1`, the growth inhibition is 9%. The figure for `O=C(Nc1cccc(CN2CCCN(Cc3cccc(O)c3)CC2)c1)c1ccc(-c2ccccc2)cc1` is 66% (active); for `FC(F)(F)c1ccc2nc(-c3ccc(-c4cccc(CNCCc5cccnc5)c4)s3)[nH]c2c1` it is 98% (active). In the case of `CCCCCCCNC(=O)NCC1CCCN(CCCCCNC(=O)/C=C/c2ccc(Cl)c(Cl)c2)C1` (centres undefined) it was 7%. In the case of `CC1CCc2c(C(=O)Nc3c(F)cc(F)cc3Br)csc2C1` (centres undefined) it was 59% (active); in that of `CC(C)COc1ccc(Cl)cc1Cc1ccc(-c2nc3ccc(CCN(C)C)cc3[nH]2)o1`, 7%. `CCOc1ccc(C2CCN(CCCCNC(=O)c3ccc(NC(=O)c4ccc(Cl)cc4)cc3)CC2)c(OCC)c1`: the growth inhibition is 95% (active).

Consider `O=C(N[C@@H](CC1CCCCC1)C(=O)NC1CCCc2ccccc21)c1ccc(O)c(-c2ccc(Cl)c(Cl)c2)c1` (some centres undefined), for which the growth inhibition is 99% (active).

Regarding `CCOC(=O)c1ccc(-c2cnoc2-c2cc(CC)c(OC)cc2O)o1`, the growth inhibition was 97% (active). For `Cc1ccc2cc(NC(=O)c3cccc(C(=O)Nc4ccc5nc(C)ccc5c4)n3)ccc2n1`, the growth inhibition was 23%. Regarding `CC1CC(NCCCNc2cc(=O)c3ccccc3[nH]2)c2c(Cl)c(Cl)cc(Cl)c21` (centres undefined), the growth inhibition is 52% (active).

Take `N#Cc1ccc2c(c1)CCN(CCCn1c(-c3ccc4ccccc4c3)nc3ccncc31)CC2`: the growth inhibition was 97% (active). In the case of `O=C(Nc1ccc2nc3n(c(=O)c2c1)CCCCC3)C(=O)N1CCN(c2ccc(F)cc2)CC1` it was 86% (active). The figure for `COc1ccc2nccc(N3CCN(CCNCc4ccc5c(n4)NC(=O)CS5)CC3)c2n1` is 67% (active); for `COc1ccc(NC(=O)Nc2ccc(-c3ccncc3)c(C(F)(F)F)c2)cc1N1CCN(C)CC1` it is 62% (active). In the case of `O=S(=O)(NCCN1CCCC1)c1cccc(-c2ccc(CNCc3ccc(F)cc3)cc2)c1` it was 41%. For `O=C(NC1CC1)c1ccc(N2CCOc3ccc(Cl)cc32)s1`, the growth inhibition is 73% (active).

On to `CCOc1cc(Cc2cnc(N)nc2N)cc(OCC)c1OCCCCC(=O)OC`, for which the growth inhibition is 0%. As to `Clc1ccc(-c2ccc(C=NNc3nc(Nc4ccccc4)nc(Nc4ccccc4)n3)o2)cc1Cl`, the growth inhibition is 75% (active). The figure for `CCOC(=O)CNC(=O)N(CCN(Cc1ccccc1)C(=O)NCC(=O)OCC)Cc1ccccc1` is -1%; for `CCN(CC)CCN(Cc1ccc(-c2ccc(C(F)(F)F)s2)cc1)C(=O)Cn1c(CCc2cccc(F)c2F)nc(=O)c2ccccc21` it is 31%; for `O=C(Nc1cccc(-c2ccc(CN3CCNCC3)cc2)c1)c1cccc(Cl)c1` it is 4%. With `Cc1cccc(Cn2c(Cc3ccccc3)nnc2Sc2ccc([N+](=O)[O-])c(C#N)c2)c1`, the growth inhibition is 3%.

Consider `COc1cc(-c2ccc(-c3cnc(N)nc3OC)[nH]2)cc(OC)c1OC`, for which the growth inhibition is 54% (active).

Source of the values: PubChem BioAssay.
